Results: PubChem BioAssay (Tox21)
Results filed as inconclusive are left out. The source made the active and inactive calls. Calls follow the shape of the dose curve; as a rule, active = well fitted curve in the direction sought with a large enough effect in the repeat runs; inconclusive = weak or mixed curves; inactive = no such curve, though single readings can be large; an effect the other way counts as inactive or inconclusive.

Assays:
[1] = molecular target: Nuclear receptor subfamily 1 group I member 2 (Homo sapiens) (UniProt O75469); test: CYP3A4 induction through human pregnane X receptor (PXR) by small molecules, qHTS assay (AID 1346984); also: nearly all actives have a fitted effect of over 40% in size
In short: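 Read-out is luminescence after One-Glo addition, following a 3 hr, 37C incubation with Luciferin-IPA CYP3A4 substrate (3uM final). Before that, compounds were on DPX-2 cells (HepG2 co-transfected with PXR element plus CYP3A4-promoter luciferase) for 24 hr at 37C.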

[2] = molecular target: Nuclear receptor subfamily 1 group I member 2 (Homo sapiens) (UniProt O75469); test: Human pregnane X receptor (PXR) activation by small molecules, qHTS assay (AID 1346985); also: nearly all actives have a fitted effect of over 40% in size
In short: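 DPX-2 cells (HepG2 co-transfected with a PXR response element and a CYP3A4-promoter luciferase construct) were seeded at 2,000 per well, rested 5 hr at 37C, then exposed to DMSO-dissolved compounds for 24 hr. Activation was read as luciferase luminescence.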

[3] = molecular target: Cytochrome P450 2C19 (Homo sapiens) (UniProt P33261); test: Cytochrome P450 Family 2 Subfamily C Member 19 (CYP2C19) small molecule antagonists: luciferase reporter qHTS assay (AID 1671197); also: nearly all actives have a fitted effect of over 65% in size; also: potency is read from the fitted curve at half-maximal effect; as to activity change, negative = inhibition: series mostly up to about 120 µM
In short: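 P450-Glo CYP2C19 screening system; proluciferin substrate; DMSO compound stocks; 10 min RT preincubation; NADPH regeneration, 1 h at 37C; luciferin detection reagent, 20 min RT; luminescence as RLU.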

[4] = molecular target: Cytochrome P450 2C9 (Homo sapiens) (UniProt P11712); test: Cytochrome P450 Family 2 Subfamily C Member 9 (CYP2C9) small molecule antagonists: luciferase reporter qHTS assay (AID 1671198); also: nearly all actives have a fitted effect of over 50% in size; also: potency is read from the fitted curve at half-maximal effect; as to activity change, negative = inhibition: series mostly up to about 120 µM
In short: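 CYP2C9 activity was measured with a P450-Glo proluciferin substrate. Enzyme–substrate mix was held with compound for 10 min at room temperature, then NADPH regeneration solution was added for 1 h at 37C. Luciferin product was read as luminescence.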

[5] = molecular target: Cytochrome P450 1A2 (Homo sapiens) (UniProt P05177); test: Cytochrome P450 Family 1 Subfamily A Member 2 (CYP1A2) small molecule antagonists: luciferase reporter qHTS assay (AID 1671199); also: nearly all actives have a fitted effect of over 50% in size; also: potency is read from the fitted curve at half-maximal effect; as to activity change, negative = inhibition: series mostly up to about 120 µM
In short: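 Luminescence from luciferin formed by CYP1A2 from a proluciferin substrate, read 20 min after detection reagent. Compound was pre-incubated 10 min with enzyme-substrate, and reaction started with NADPH regeneration solution for 1 h at room temperature; furafylline control.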

[6] = molecular target: Voltage-gated inwardly rectifying potassium channel KCNH2 (Homo sapiens) (UniProt Q12809); test: Human Ether-a-go-go-Related Gene (hERG) channel small molecule antagonists: fluorescence cell-based qHTS assay (AID 1671200);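 also: hERG-expressing U2OS cells given a thallium stimulus after FluxOR II dye loading; series mostly up to about 77 µM; nearly all actives have a fitted effect of over 50% in size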
In short: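 In this thallium-flux screen, overnight-cultured U2OS cells bearing the channel are dye-loaded in darkness for an hour, rested 10 min at room temperature, and then monitored kinetically at 480/540 nm for two minutes post-stimulus.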

[7] = molecular target: Cytochrome P450 3A4 (Homo sapiens) (UniProt P08684); test: Cytochrome P450 Family 3 Subfamily A Member 4 (CYP3A4) small molecule antagonists: luciferase reporter qHTS assay (AID 1671201); also: series mostly up to about 120 µM; nearly all actives have a fitted effect of over 50% in size
In short: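 CYP3A4 activity was followed with a P450-Glo proluciferin substrate. Test compounds in DMSO were preincubated 10 min; NADPH regeneration then ran 1 h, and light output was read 20 min after detection reagent.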

[8] = molecular target: Cytochrome P450 2D6 (Homo sapiens) (UniProt P10635); test: Cytochrome P450 Family 2 Subfamily D Member 6 (CYP2D6) small molecule antagonists: luciferase reporter qHTS assay (AID 1671196)
In short: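 CYP2D6 activity was followed as luminescence from its luciferin product after a 1 h NADPH-driven reaction at room temperature. Enzyme-substrate mix and compound were pre-incubated for 10 min, and the signal was read 20 min after adding detection reagent.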
% is scaled to controls: 0 for no effect and ±100 for the full control effect.

Cytochrome P450 2D6 (Homo sapiens), sequence (P10635 whole entry, looked up): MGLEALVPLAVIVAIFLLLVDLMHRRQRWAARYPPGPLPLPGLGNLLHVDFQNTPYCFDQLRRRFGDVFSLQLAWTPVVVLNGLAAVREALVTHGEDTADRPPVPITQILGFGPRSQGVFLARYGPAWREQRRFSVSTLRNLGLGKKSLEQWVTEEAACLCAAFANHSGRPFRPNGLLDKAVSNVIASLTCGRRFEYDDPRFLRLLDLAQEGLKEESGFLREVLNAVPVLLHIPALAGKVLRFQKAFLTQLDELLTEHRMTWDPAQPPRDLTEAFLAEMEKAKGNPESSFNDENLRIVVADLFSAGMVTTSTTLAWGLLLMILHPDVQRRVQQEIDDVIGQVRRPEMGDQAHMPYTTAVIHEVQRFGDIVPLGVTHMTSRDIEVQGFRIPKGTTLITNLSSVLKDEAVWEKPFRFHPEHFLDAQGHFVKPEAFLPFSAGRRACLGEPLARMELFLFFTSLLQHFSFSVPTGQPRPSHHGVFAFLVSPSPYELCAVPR
Voltage-gated inwardly rectifying potassium channel KCNH2 (Homo sapiens), sequence (Q12809 whole entry, looked up): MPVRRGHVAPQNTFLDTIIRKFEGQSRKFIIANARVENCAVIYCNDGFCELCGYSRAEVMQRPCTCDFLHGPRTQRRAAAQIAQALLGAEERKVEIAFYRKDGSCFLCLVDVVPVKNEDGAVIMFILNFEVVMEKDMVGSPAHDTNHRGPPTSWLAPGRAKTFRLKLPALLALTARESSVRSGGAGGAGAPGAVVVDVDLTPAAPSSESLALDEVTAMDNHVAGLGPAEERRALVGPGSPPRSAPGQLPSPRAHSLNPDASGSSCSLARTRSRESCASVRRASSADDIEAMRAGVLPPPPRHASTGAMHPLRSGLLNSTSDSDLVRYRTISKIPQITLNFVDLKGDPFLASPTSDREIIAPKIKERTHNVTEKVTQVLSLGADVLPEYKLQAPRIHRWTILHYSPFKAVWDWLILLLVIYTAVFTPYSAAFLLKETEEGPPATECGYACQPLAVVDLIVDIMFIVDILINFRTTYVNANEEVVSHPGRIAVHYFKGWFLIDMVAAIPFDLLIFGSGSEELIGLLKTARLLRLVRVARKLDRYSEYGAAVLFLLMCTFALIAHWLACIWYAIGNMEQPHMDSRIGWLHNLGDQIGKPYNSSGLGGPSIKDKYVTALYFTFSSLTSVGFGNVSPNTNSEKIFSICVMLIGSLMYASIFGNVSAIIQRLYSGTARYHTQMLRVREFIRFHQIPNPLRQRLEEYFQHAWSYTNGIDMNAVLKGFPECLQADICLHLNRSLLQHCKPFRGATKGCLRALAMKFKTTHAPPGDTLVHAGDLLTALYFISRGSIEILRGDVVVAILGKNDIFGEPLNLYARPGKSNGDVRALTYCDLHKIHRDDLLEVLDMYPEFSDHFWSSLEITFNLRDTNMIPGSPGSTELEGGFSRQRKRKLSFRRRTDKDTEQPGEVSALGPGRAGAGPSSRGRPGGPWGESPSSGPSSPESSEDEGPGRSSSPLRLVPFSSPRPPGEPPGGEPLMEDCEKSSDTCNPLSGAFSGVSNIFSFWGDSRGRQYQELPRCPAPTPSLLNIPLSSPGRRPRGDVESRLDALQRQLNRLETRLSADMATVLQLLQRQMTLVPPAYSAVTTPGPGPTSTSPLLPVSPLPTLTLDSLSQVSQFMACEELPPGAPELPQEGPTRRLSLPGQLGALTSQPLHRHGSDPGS
Cytochrome P450 2C19 (Homo sapiens), sequence (P33261 whole entry, looked up): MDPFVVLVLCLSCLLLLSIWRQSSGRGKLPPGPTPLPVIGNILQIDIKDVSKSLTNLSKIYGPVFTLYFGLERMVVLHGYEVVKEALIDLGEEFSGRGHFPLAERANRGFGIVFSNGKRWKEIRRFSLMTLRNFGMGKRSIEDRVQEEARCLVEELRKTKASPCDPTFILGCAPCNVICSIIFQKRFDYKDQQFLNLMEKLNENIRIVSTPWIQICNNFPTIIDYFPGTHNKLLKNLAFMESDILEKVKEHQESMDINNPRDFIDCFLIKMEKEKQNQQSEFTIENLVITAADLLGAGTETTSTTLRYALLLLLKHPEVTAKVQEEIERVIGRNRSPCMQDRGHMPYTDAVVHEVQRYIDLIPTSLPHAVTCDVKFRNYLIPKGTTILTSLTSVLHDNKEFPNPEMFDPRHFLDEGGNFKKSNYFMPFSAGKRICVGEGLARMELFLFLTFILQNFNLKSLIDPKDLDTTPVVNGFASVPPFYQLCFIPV
Cytochrome P450 1A2 (Homo sapiens), sequence (P05177 whole entry, looked up): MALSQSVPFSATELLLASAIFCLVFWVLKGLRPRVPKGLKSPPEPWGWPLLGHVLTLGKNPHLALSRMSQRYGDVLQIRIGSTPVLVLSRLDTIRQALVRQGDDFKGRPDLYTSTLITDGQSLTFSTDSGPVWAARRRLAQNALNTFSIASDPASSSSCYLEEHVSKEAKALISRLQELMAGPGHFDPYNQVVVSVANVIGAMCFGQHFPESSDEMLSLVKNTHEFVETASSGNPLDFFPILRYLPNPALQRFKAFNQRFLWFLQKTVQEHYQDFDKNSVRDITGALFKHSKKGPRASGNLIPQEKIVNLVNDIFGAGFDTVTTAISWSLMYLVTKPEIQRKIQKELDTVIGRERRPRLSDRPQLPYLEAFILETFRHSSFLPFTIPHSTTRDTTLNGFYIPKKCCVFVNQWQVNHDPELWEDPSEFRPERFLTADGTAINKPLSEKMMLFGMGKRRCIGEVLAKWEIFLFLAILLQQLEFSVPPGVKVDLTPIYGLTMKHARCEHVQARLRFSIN
Cytochrome P450 3A4 (Homo sapiens), sequence (P08684 whole entry, looked up): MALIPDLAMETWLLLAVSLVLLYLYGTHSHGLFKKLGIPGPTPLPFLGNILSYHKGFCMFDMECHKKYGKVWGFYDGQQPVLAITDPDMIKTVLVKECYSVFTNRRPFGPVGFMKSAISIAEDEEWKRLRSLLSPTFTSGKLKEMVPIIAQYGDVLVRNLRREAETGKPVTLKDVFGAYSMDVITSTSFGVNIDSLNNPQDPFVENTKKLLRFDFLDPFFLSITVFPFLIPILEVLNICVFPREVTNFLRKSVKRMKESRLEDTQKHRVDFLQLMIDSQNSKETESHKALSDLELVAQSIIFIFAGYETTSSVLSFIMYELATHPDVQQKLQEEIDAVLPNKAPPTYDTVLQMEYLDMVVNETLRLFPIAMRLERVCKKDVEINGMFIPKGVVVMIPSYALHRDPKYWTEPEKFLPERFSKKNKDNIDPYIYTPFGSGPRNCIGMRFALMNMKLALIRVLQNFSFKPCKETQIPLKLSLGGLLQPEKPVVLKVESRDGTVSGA
Cytochrome P450 2C9 (Homo sapiens), sequence (P11712 whole entry, looked up): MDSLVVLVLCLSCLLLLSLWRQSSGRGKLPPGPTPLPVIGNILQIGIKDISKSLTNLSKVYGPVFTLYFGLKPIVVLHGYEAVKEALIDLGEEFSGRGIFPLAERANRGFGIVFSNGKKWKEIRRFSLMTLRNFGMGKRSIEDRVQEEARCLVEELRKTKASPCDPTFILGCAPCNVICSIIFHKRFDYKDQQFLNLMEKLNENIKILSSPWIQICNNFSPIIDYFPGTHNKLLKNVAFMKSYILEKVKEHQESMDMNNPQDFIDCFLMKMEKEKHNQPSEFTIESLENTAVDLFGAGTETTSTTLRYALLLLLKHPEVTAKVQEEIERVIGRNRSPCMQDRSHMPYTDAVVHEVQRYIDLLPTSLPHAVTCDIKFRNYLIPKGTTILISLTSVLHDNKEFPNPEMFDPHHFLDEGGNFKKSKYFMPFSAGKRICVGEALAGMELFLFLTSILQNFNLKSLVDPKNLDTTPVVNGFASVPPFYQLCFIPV

Cc1c(C(C)C)c(=O)n(-c2ccccc2)n1C
active: Potency [3] 43.6 µM
inactive: outcome [1] | Potency [2] | Potency [4] | Potency [5] | Potency [6] | Potency [7]

CC(=O)Nc1ncc([N+](=O)[O-])s1
active: Potency [5] 15.5 µM
inactive: outcome [1] | Potency [2] | Potency [8] | Potency [3] | Potency [6] | Potency [7]

CC(=O)N(CC(O)CO)c1c(I)c(C(=O)NCC(O)CO)c(I)c(C(=O)NCC(O)CO)c1I (stereo not drawn)
inactive: outcome [1] | Potency [2] | Potency [8] | Potency [3] | Potency [5] | Potency [6] | Potency [7]

O=C(/C=C/c1ccccc1)NCCO
active: Potency [3] 15.5 µM | Potency [4] 13.8 µM | Potency [5] 11.5 µM
inactive: outcome [1] | Potency [2] | Potency [6] | Potency [7]

Nc1ccc(S(=O)(=O)NC(=O)c2ccccc2)cc1
inactive: outcome [1] | Potency [2] | Potency [5] | Potency [6] | Potency [7]

CCNC(=O)/C=C/c1cccc(Br)c1
inactive: outcome [1] | Potency [2] | Potency [8] | Potency [3] | Potency [4] | Potency [6] | Potency [7]
active: Potency [5] 2.57 µM

NCCc1ccn[nH]1
inactive: Potency [2] | Potency [8] | Potency [4] | Potency [5] | Potency [6] | Potency [7]

Cc1oc(=O)oc1CN1CCN(c2cc3c(cc2F)c(=O)c(C(=O)O)c2n3C(C)S2)CC1 (stereo not drawn)
inactive: outcome [1] | Potency [2] | Potency [8] | Potency [3] | Potency [4] | Potency [5] | Potency [6] | Potency [7]

CC(C)(CO)[C@@H](O)C(=O)NCCCO
inactive: outcome [1] | Potency [2] | Potency [8] | Potency [3] | Potency [4] | Potency [5] | Potency [6] | Potency [7]

BrC/C=C/CBr
inactive: activity change, negative = inhibition [8] -5.12% [at 23.6 µM] | activity change, negative = inhibition [3] -2.14% [at 23.6 µM] | activity change, negative = inhibition [4] -9.58% [at 23.6 µM] | activity change, negative = inhibition [5] -13.1% [at 23.6 µM] | activity change, negative = inhibition [6] 3.44% [at 15.8 µM] | activity change, negative = inhibition [7] 0.976% [at 23.6 µM]

C=C[C@@H](C)CCC=C(C)C
inactive: Potency [8] | Potency [3] | Potency [4] | Potency [6] | Potency [7]
active: Potency [5] 39.9 µM

SCCSCCS
inactive: Potency [8] | Potency [3] | Potency [4] | Potency [5] | Potency [6] | Potency [7]

COC(/C=C(\C)CCC=C(C)C)OC
inactive: Potency [8] | Potency [3] | Potency [4] | Potency [5] | Potency [6] | Potency [7]

C1=C\CC/C=C\CC/1
inactive: Potency [8] | Potency [3] | Potency [4] | Potency [5] | Potency [6] | Potency [7]
